Columns and labels:
Experiment in all cases: DAPPL (digital affinity profiling via proximity ligation, sequencing); 10 mM Tris-HCl pH 7.5, 50 mM NaCl, 1 mM DTT, 4% glycerol, room temperature, 30 min; GST-TFs on glutathione beads, 16-mer random dsDNA library, 0.1% formaldehyde crosslink after washing; high values mean tight binding
FEV = molecular target: T1, FEV (Homo sapiens, UniProt Q99581 1-238); conditions: protein: recombinant; tags: N-terminal GST; dsDNA, one strand shown
T1 sequence: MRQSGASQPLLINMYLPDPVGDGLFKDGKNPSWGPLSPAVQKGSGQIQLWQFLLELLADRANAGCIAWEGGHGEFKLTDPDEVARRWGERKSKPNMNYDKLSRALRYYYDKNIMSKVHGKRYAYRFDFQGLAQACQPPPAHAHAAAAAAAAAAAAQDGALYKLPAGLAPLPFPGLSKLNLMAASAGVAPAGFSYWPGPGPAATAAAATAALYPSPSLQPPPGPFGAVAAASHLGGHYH
Summary of the method: (§1)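 Human transcription factors carrying a GST fusion were produced in yeast, bound to glutathione beads, tagged with DNA barcodes and pooled together with a tag-only sample. Each pool was held with 200 nmole of a random double-stranded 16-mer DNA library in Tris/NaCl/DTT/glycerol buffer for 30 min at room temperature, then washed, crosslinked in 0.1% formaldehyde, proximity-ligated with BsaI/T4 ligase (1 h, 37 °C), PCR-amplified and sequenced on an Illumina NextSeq500. Binding signal is the read frequency of each hexamer for a given factor divided by its frequency in the tag-only sample.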

ETV5 = ETV5 (Homo sapiens, UniProt P41161 1-510); conditions: protein: recombinant; tags: N-terminal GST; dsDNA, one strand shown
Summary of the method: as §1

HSF1 = HSF1 (Homo sapiens, UniProt Q00613 1-529); conditions: protein: recombinant; tags: N-terminal GST; chain copies: 3; dsDNA, one strand shown
Summary of the method: as §1

SPIC = molecular target: T2, SPIC (Homo sapiens, UniProt Q8N5J4 1-248); conditions: protein: recombinant; tags: N-terminal GST; dsDNA, one strand shown
T2 sequence: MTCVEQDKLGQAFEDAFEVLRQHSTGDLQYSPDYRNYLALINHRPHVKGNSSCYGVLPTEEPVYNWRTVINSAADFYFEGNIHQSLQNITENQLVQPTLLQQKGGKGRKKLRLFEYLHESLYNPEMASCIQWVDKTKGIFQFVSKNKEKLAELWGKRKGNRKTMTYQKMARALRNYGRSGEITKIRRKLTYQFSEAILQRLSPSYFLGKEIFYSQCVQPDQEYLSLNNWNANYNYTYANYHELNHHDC
Summary of the method: as §1

ELF4 = ELF4 (Homo sapiens, UniProt Q99607 1-663); conditions: protein: recombinant; tags: N-terminal GST; dsDNA, one strand shown
Summary of the method: as §1

ELK4 = molecular target: T3, ELK4 (Homo sapiens, UniProt P28324-2 1-405); conditions: protein: recombinant; tags: N-terminal GST; dsDNA, one strand shown
T3 sequence: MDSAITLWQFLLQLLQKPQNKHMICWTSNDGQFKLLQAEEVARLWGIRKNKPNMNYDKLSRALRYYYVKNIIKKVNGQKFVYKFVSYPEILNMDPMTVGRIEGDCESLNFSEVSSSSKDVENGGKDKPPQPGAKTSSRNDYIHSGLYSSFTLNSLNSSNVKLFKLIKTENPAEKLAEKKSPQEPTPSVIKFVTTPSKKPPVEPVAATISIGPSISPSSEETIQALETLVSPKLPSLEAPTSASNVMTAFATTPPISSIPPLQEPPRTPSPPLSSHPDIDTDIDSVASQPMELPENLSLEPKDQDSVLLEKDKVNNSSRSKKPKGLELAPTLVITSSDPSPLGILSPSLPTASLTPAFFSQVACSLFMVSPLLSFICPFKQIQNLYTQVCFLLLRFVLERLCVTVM
Summary of the method: as §1

ETV2 = molecular target: T4, ETV2 (Homo sapiens, UniProt O00321 1-342); conditions: protein: recombinant; tags: N-terminal GST; dsDNA, one strand shown
T4 sequence: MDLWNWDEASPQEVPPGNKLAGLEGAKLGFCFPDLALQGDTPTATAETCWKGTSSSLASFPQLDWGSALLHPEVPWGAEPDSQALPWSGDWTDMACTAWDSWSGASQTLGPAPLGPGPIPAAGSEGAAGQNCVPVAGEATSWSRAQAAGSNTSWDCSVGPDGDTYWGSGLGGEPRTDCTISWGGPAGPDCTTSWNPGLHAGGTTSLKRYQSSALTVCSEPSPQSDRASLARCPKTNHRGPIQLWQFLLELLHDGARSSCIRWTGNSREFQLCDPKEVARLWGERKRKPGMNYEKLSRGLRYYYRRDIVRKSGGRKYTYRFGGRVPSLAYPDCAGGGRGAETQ
Summary of the method: as §1

ELF3 = molecular target: T5, ELF3 (Homo sapiens, UniProt P78545 1-371); conditions: protein: recombinant; tags: N-terminal GST; dsDNA, one strand shown
T5 sequence: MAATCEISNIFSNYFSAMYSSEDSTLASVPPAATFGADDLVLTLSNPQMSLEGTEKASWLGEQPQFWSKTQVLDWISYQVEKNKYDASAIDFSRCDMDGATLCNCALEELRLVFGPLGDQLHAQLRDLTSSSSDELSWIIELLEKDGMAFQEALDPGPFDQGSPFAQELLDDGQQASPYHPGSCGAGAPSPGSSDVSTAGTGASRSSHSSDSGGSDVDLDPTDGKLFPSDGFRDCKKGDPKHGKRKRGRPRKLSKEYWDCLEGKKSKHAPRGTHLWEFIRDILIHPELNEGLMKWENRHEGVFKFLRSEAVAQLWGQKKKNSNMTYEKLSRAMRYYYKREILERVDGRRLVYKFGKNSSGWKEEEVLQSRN
Summary of the method: as §1

CRX = CRX (Homo sapiens, UniProt O43186 1-299); conditions: protein: recombinant; tags: N-terminal GST; dsDNA, one strand shown
Summary of the method: as §1

ETV1 = ETV1 (Homo sapiens, UniProt P50549 1-477); conditions: protein: recombinant; tags: N-terminal GST; dsDNA, one strand shown
Summary of the method: as §1

Sequence of CRX (O43186 whole entry): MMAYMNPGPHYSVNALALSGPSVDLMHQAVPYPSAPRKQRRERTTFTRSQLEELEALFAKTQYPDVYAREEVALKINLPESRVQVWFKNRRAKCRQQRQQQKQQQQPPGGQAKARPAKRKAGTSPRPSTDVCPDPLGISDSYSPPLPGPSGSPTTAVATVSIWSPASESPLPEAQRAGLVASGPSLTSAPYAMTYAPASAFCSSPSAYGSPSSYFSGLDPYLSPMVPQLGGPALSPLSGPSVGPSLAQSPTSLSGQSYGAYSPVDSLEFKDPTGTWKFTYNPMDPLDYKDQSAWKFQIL
Sequence of ETV5 (P41161 whole entry): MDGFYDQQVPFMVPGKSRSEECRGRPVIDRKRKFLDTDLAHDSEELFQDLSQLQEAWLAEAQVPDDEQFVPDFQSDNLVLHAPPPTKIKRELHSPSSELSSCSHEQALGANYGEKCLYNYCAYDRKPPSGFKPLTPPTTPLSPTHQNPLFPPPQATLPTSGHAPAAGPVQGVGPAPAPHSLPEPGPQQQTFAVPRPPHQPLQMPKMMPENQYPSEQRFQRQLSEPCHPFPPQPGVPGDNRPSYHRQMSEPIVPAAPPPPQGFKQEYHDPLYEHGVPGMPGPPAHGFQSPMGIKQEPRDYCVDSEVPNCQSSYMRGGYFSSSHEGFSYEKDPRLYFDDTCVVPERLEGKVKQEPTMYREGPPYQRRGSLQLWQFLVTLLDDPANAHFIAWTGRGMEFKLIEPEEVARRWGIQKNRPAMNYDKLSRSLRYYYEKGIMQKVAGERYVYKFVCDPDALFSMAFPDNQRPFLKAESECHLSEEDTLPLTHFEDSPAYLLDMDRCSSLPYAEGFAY
Sequence of HSF1 (Q00613 whole entry): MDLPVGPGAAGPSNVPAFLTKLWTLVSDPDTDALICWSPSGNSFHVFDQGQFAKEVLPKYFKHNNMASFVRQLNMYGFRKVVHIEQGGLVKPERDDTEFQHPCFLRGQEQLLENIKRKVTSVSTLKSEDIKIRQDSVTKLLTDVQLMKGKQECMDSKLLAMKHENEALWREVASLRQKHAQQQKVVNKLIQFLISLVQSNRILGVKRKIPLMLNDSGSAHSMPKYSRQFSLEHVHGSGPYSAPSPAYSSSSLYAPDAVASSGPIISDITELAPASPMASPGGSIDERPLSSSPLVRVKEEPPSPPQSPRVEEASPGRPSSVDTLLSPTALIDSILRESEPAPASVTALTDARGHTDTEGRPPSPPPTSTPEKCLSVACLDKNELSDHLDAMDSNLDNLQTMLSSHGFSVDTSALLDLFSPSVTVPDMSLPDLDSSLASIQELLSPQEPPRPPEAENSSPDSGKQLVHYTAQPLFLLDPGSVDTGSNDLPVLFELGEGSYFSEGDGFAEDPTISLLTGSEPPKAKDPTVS
Sequence of ELF4 (Q99607 whole entry): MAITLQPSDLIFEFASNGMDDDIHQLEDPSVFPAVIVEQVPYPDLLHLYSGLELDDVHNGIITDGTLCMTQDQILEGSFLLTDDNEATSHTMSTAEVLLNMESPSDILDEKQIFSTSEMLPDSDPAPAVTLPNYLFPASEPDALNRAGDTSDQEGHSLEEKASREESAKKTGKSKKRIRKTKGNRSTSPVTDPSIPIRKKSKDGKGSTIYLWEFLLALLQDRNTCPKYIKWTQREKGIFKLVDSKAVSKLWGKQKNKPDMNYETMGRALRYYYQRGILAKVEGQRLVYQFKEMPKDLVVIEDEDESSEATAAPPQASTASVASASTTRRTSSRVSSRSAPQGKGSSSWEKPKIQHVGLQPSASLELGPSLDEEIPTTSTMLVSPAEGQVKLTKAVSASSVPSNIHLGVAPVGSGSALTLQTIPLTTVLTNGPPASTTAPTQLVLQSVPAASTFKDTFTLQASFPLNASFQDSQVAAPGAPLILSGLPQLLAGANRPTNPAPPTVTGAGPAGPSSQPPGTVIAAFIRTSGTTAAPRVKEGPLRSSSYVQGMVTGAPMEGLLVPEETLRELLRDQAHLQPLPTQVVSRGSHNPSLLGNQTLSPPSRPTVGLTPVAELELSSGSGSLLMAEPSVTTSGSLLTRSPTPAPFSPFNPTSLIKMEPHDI
Sequence of ETV1 (P50549 whole entry): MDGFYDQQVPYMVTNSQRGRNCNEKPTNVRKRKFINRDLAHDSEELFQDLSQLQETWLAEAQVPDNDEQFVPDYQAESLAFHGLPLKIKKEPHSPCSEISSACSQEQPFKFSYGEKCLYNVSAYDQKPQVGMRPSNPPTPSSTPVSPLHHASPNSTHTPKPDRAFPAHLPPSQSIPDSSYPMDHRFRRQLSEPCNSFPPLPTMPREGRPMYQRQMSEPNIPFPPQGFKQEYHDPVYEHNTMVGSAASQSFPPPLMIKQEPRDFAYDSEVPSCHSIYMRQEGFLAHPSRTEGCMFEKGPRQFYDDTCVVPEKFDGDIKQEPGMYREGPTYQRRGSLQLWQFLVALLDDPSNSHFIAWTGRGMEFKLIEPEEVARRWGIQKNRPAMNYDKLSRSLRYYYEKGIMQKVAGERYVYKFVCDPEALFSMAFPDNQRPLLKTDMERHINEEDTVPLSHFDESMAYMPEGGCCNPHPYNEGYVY

ATCCCA
binding signal (FEV): 1.14 fold enrichment (6-mer frequency, TF over GST control) | binding signal (ETV5): 1.11 fold enrichment (6-mer frequency, TF over GST control) | binding signal (HSF1): 1.34 fold enrichment (6-mer frequency, TF over GST control) | binding signal (SPIC): 1.07 fold enrichment (6-mer frequency, TF over GST control) | binding signal (ELF4): 1.1 fold enrichment (6-mer frequency, TF over GST control) | binding signal (ELK4): 1.13 fold enrichment (6-mer frequency, TF over GST control) | binding signal (ETV2): 1.14 fold enrichment (6-mer frequency, TF over GST control) | binding signal (ELF3): 1.23 fold enrichment (6-mer frequency, TF over GST control) | binding signal (CRX): 1.69 fold enrichment (6-mer frequency, TF over GST control) | binding signal (ETV1): 1.09 fold enrichment (6-mer frequency, TF over GST control)
